According to PubChem BioAssay AID591 (National Center for Advancing Translational Sciences (NCATS), 2007):
Screen size: about 59,000 compounds; about 60 (0.1%) were called active. No rule for the calls is given here. Only a selection was taken, and actives are over-represented in it overall.

Assay: qHTS Assay for Spectroscopic Profiling in A488 Spectral Region
Conditions: compound autofluorescence; max dye equivalency: Compound Type: qHTS ECL - SigmaAldrich, hits give high values unless noted; outcome: dye equivalency, Compound Type: qHTS ECL - MLSMR unless noted
Procedure, shortened: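 Compounds pin-transferred into 100 mM Tris buffer, pH 8.0, incubated 15 min at room temperature, then imaged with 480 nm excitation/540 nm emission filters. Fluorescence converted to Alexa 488 dye-equivalent concentration via an on-plate six-point A488 standard curve.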

outcome, inactive:
Cc1cc(Br)ccc1NC(=O)C1CCCO1 (stereo unspecified) inactive [dye equivalency, Compound Type: qHTS ECL - DPISMR]
CCOC(=O)N1CCC(C(N)=O)CC1
CCOc1ccc(N=NS(=O)(=O)O)cc1 inactive [dye equivalency, Compound Type: qHTS ECL - NCI]
Cc1c(C)c2cc3c4c(oc3c(C)c2oc1=O)CCCC4
CCCC1C(c2ccccc2)C(C#N)(C#N)C2(C#N)CC1(N)NC2=O (stereo unspecified) inactive [dye equivalency, Compound Type: qHTS ECL - DPISMR]
CCN(Cc1nc2ccccc2c(=O)[nH]1)Cc1cc(=O)oc2cc(C)c(C)cc12
COC(=O)[C@H](Cc1ccccc1)NC(=O)Nc1ccc(S(N)(=O)=O)cc1 inactive [dye equivalency, Compound Type: qHTS ECL - DPISMR]
COc1ccc(-c2nc3cnc(OC)nc3n(Cc3ccc(F)cc3)c2=O)cc1 inactive [dye equivalency, Compound Type: qHTS ECL - Pharmacopeia]
O=c1c(-c2ccc(F)cc2)nc2cnc(N3CCOCC3)nc2n1-c1ccccc1 inactive [dye equivalency, Compound Type: qHTS ECL - Pharmacopeia]
Cc1nn(-c2ccccc2)c2c1C(=O)NC(=O)C(C)(C)C2
COCCn1c(=O)c(-c2ccc(OC)cc2)nc2cnc(Oc3cccc(Cl)c3)nc21 inactive [dye equivalency, Compound Type: qHTS ECL - Pharmacopeia]
Cc1nnc(C)n1/N=C/c1ccc(C(C)C)cc1
COc1ccccc1CNc1ncncc1-c1cccc(NS(C)(=O)=O)c1 inactive [dye equivalency, Compound Type: qHTS ECL - Pharmacopeia]
O=c1c(CCc2ccccc2)nc2cnc(N3CCNCC3)nc2n1Cc1cccs1 inactive [dye equivalency, Compound Type: qHTS ECL - Pharmacopeia]
O=c1c(-c2ccc(F)cc2)nc2cncnc2n1-c1ccccc1 inactive [dye equivalency, Compound Type: qHTS ECL - Pharmacopeia]
Cc1ccc(S(=O)(=O)N2CCN(Cc3cccc(C)c3O)CC2)cc1
COC(=O)c1ccc(Oc2nc(NC(C)C)nc(SC)n2)cc1 inactive [dye equivalency, Compound Type: qHTS ECL - DPISMR]
COc1cc(C2C(C#N)=C(N)Oc3n[nH]c(-c4ccccn4)c32)cc(OC)c1OC (stereo unspecified)
Cc1ccc(-c2nnc(SC(C)C#N)n2N)cc1 (stereo unspecified)
C=CCOc1ccc(C2/C(=C(\O)c3c(C)[nH]c(C(=O)OC)c3C)C(=O)C(=O)N2CCN(C)C)cc1 (stereo unspecified) inactive [dye equivalency, Compound Type: qHTS ECL - DPISMR]
NC(=O)CSC1=Nc2ccccc2C2=NC(CCC(=O)NCc3ccc(F)cc3)C(=O)N12 (stereo unspecified) inactive [dye equivalency, Compound Type: qHTS ECL - DPISMR]
COc1cccc(Cn2c(=O)c(CCc3ccccc3)nc3cnc(N(C)C)nc32)c1 inactive [dye equivalency, Compound Type: qHTS ECL - Pharmacopeia]
Brc1ccc(Nc2c3c(nc4ncnn24)CCC3)cc1
CN(C)c1ccc(CNC23CN4CN(CN(C4)C2)C3)cc1 inactive [dye equivalency, Compound Type: qHTS ECL - DPISMR]
CCn1ccnc1C[C@@H]1COc2ccccc2O1 inactive [dye equivalency, Compound Type: qHTS ECL - SigmaAldrich]
CN1[C@H]2CC(OC(=O)[C@@H](CO)c3ccccc3)C[C@H]1[C@H]1O[C@H]12 (stereo partly specified) inactive [dye equivalency, Compound Type: qHTS ECL - Prestwick]
